Laboratory results: PubChem BioAssay AID1159580 (chemical genetic matrix, 2015)
In all, about 5,500 compounds went through this assay and about 2,000 (36%) were called active. Not shown: some 18% with an inconclusive outcome. No stated cut-off is given here; in the data, active means normalized growth mostly below about 0.91 (no sharp cut-off); inconclusive means no clear call, values can overlap the other calls; inactive means mostly above about 0.92. The list shows a part of the results.

Test: chemical genetic growth profiling, strain panel (AID 1159580);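 further: tested at 20 µM; growth read once vehicle control cultures reached saturation at 30 °C; 1 = growth at the plate median or of vehicle wells; lower values mean less growth of the strain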
Conditions: S. cerevisiae deletion strains, growth OD

Measured: normalized growth

O=S(=O)(c1cccc2c(I)cccc12)N1CCCNCC1
inactive: locus YAL013W, strain DEP1, active compounds read low 0.983 | locus YAL040C, strain CLN3, active compounds read low 0.979 | locus YCL061C, strain MRC1 (second series), active compounds read low 0.984 | locus YDR150W, strain NUM1, active compounds read low 0.991 | locus YDR363W, strain ESC2, active compounds read low 0.958 | locus YER002W, strain NOP16, active compounds read low 1.01 | locus YGR078C, strain PAC10, active compounds read low 0.982 | locus YGR229C, strain SMI1, active compounds read low 1 | locus YJR075W, strain HOC1, active compounds read low 1.01 | locus YNL128W, strain TEP1, active compounds read low 1.06 | locus YNL153C, strain GIM3, active compounds read low 0.927 | locus YNL175C, strain NOP13, active compounds read low 0.995 | locus YNL197C, strain WHI3, active compounds read low 0.986 | locus YNL224C, strain SQS1, active compounds read low 1.02 | locus YOR083W, strain WHI5 (second series), active compounds read low 0.932 | locus YPL241C, strain CIN2, active compounds read low 0.984
